# Reference: PubChem BioAssay (NCI)
# Compounds without any hit were thinned out: in the full panel of roughly 79,000, 15% have a hit. A number with no mark means an inactive call. The source made the active and inactive calls. Cut-off read from the data, not from the text of the source: active = growth inhibition above about 70%; inactive = the rest.
# Experiments:
# [1] = NCI Yeast Anticancer Drug Screen. Data for the mec2-1 strain (AID 157); settings: S. cerevisiae mec2-1 strain, stronger effect = higher value
# In short: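 Cells of the genetically defined mec2-1 yeast strain are incubated with test compound. Inhibition of growth is calculated against vehicle-treated controls.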
# [2] = NCI Yeast Anticancer Drug Screen. Data for the rad14 strain (AID 159);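 note: 0% = growth of vehicle-treated control cultures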; settings: S. cerevisiae rad14 strain growth inhibition, stronger effect = higher value
# In short: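 Growth inhibition vs vehicle controls; genetically altered yeast strain (DNA damage repair defect) treated with test compounds.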
# [3] = NCI Yeast Anticancer Drug Screen. Data for the sgs1 mgt1 strain (AID 161);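 note: 0% = growth of cultures given vehicle only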; settings: S. cerevisiae sgs1 mgt1 strain, stronger effect = higher value
# In short: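 Inhibition of yeast growth, normalised to vehicle-treated controls, is reported for a strain bearing genetic alterations in DNA damage repair.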
# [4] = NCI Yeast Anticancer Drug Screen. Data for the CLN2oe strain (AID 163);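 note: 0% = growth of vehicle-only control cultures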; settings: S. cerevisiae CLN2oe strain, stronger effect = higher value
# In short: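 Strain altered in cell-cycle control, incubated with compound; growth compared to solvent-treated controls.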
# [5] = NCI Yeast Anticancer Drug Screen. Data for the cln2 rad14 strain (AID 165);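 note: 0% = growth equal to vehicle treated cultures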; settings: S. cerevisiae cln2 rad14 strain, stronger effect = higher value
# In short: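 The screen exposed genetically defined yeast (cln2 rad14) to test compounds and scored growth inhibition relative to vehicle-treated controls.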
# [6] = NCI Yeast Anticancer Drug Screen. Data for the bub3 strain (AID 167); settings: S. cerevisiae bub3 mutant strain, stronger effect = higher value
# In short: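 Readout: yeast growth inhibition, expressed relative to vehicle-only wells. The test organism is a mutant strain from a panel with lesions in DNA repair or checkpoint genes.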
# [7] = NCI Yeast Anticancer Drug Screen. Data for the wt2 strain (AID 169);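 note: 0% = growth of vehicle-treated yeast cultures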; settings: S. cerevisiae wt2 strain growth inhibition, stronger effect = higher value
# In short: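 Steps: yeast strain treated with compound; growth recorded; inhibition calculated relative to cultures given vehicle alone.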
# [8] = NCI Yeast Anticancer Drug Screen. Data for the mlh1 strain (AID 171);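 note: 0% = growth of vehicle-treated control cultures of the same strain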; settings: S. cerevisiae mlh1 strain growth inhibition, stronger effect = higher value
# In short: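 Yeast screen: mutant strain plus compound, growth scored against vehicle control wells.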
# [9] = NCI Yeast Anticancer Drug Screen. Data for the sgs1 strain (AID 173);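 note: 0% = growth of vehicle-only control cultures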; settings: S. cerevisiae sgs1 mutant, stronger effect = higher value
# In short: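 Inhibition of yeast growth served as the measure. The mutant strain was treated with each compound, and growth was normalised to cultures receiving vehicle alone.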
# [10] = NCI Yeast Anticancer Drug Screen. Data for the mlh1 rad18 strain (AID 175); settings: S. cerevisiae mlh1 rad18 strain growth inhibition, stronger effect = higher value
# In short: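 Compound-treated yeast growth, normalised to vehicle controls. Strain bears defined DNA repair mutations.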
# [11] = NCI Yeast Anticancer Drug Screen. Data for the rad18 strain (AID 177); settings: S. cerevisiae rad18 mutant growth inhibition, stronger effect = higher value
# In short: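 Inhibition values reflect reduced yeast growth compared with vehicle-treated controls, using a strain engineered with a DNA damage repair defect.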
# [12] = NCI Yeast Anticancer Drug Screen. Data for the rad52 strain (AID 147);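 note: 0% = growth of vehicle-treated control cultures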; settings: S. cerevisiae rad52 mutant growth inhibition, stronger effect = higher value
# In short: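 Genetically altered yeast (DNA damage repair defect) treated with compound; inhibition calculated relative to vehicle.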
# [13] = NCI Yeast Anticancer Drug Screen. Data for the rad50EPP+ strain (AID 151);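 note: 0% = growth of vehicle-treated control cultures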; settings: S. cerevisiae rad50 mutant strain, stronger effect = higher value
# In short: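 Strain rad50EPP+; compound exposure; % growth inhibition vs vehicle.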
# [14] = NCI Yeast Anticancer Drug Screen. Data for the mgt1 strain (AID 153); settings: S. cerevisiae mgt1 mutant growth inhibition, stronger effect = higher value
# In short: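 Read-out: yeast growth inhibition vs vehicle control. Strain mgt1, drawn from a panel altered in DNA damage repair or cell cycle control.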
# [15] = NCI Yeast Anticancer Drug Screen. Data for the rad50 strain (AID 155);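 note: 0% = growth of vehicle-only cultures of the same strain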; settings: S. cerevisiae rad50 strain growth inhibition, stronger effect = higher value
# In short: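 Readout: growth inhibition relative to vehicle-treated cultures. Compound exposure was carried out in a genetically defined yeast strain deficient in DNA damage repair.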
# [16] = at 5.0 µM (retest, dose inferred, filed as 0.5)
# [17] = at 50.0 µM (retest, dose inferred, filed as 5.0)
smiles,measurement,setting,value
C/C(=N\N=C(N)N)C(CN1CCOCC1)C(c1ccccc1)c1c(O)c2ccccc2oc1=O (stereo unspecified),growth inhibition,[1]; at 100.0 µM,51%
same,growth inhibition,[2]; at 1.2 µM,4%
same,growth inhibition,[2]; at 3.7 µM,1%
same,growth inhibition,[2]; at 11.0 µM,-2%
same,growth inhibition,[2]; at 33.0 µM,6%
same,growth inhibition,[2]; at 100.0 µM,93% (active)
same,growth inhibition,[3]; [16],88% (active)
same,growth inhibition,[3]; [17],88% (active)
same,growth inhibition,[3]; at 50.0 µM,86% (active)
same,growth inhibition,[4]; at 1.2 µM,0%
same,growth inhibition,[4]; at 3.7 µM,7%
same,growth inhibition,[4]; at 11.0 µM,2%
same,growth inhibition,[4]; at 33.0 µM,18%
same,growth inhibition,[4]; at 100.0 µM,48%
same,growth inhibition,[5]; [16],7%
same,growth inhibition,[5]; [17],7%
same,growth inhibition,[5]; at 50.0 µM,85.5% (active)
same,growth inhibition,[6]; at 1.2 µM,5%
same,growth inhibition,[6]; at 3.7 µM,4%
same,growth inhibition,[6]; [16],31%
same,growth inhibition,[6]; at 11.0 µM,18%
same,growth inhibition,[6]; at 33.0 µM,47%
same,growth inhibition,[6]; [17],31%
same,growth inhibition,[6]; at 50.0 µM,77.8% (active)
same,growth inhibition,[6]; at 100.0 µM,43%
same,growth inhibition,[7]; at 1.2 µM,-1%
same,growth inhibition,[7]; at 3.7 µM,0%
same,growth inhibition,[7]; at 11.0 µM,0%
same,growth inhibition,[7]; at 33.0 µM,35%
same,growth inhibition,[7]; at 100.0 µM,95% (active)
same,growth inhibition,[8]; at 1.2 µM,-2%
same,growth inhibition,[8]; at 3.7 µM,-8%
same,growth inhibition,[8]; at 11.0 µM,-7%
same,growth inhibition,[8]; at 33.0 µM,40%
same,growth inhibition,[8]; at 100.0 µM,96% (active)
same,growth inhibition,[9]; at 1.2 µM,-1%
same,growth inhibition,[9]; at 3.7 µM,-3%
same,growth inhibition,[9]; at 11.0 µM,0%
same,growth inhibition,[9]; at 33.0 µM,42%
same,growth inhibition,[9]; at 100.0 µM,97% (active)
same,growth inhibition,[10]; [16],57%
same,growth inhibition,[10]; [17],57%
same,growth inhibition,[10]; at 50.0 µM,49.2%
same,growth inhibition,[11]; at 1.2 µM,-3%
same,growth inhibition,[11]; at 3.7 µM,-9%
same,growth inhibition,[11]; at 11.0 µM,-12%
same,growth inhibition,[11]; at 33.0 µM,13%
same,growth inhibition,[11]; at 100.0 µM,93% (active)
CC1=C(N2CC2)C(=O)c2ccccc2C1=O,growth inhibition,[12]; at 1.2 µM,1%
same,growth inhibition,[12]; at 3.7 µM,11%
same,growth inhibition,[12]; at 11.0 µM,22%
same,growth inhibition,[12]; at 33.0 µM,69%
same,growth inhibition,[12]; at 100.0 µM,97% (active)
same,growth inhibition,[13]; at 1.2 µM,5%
same,growth inhibition,[13]; at 3.7 µM,16%
same,growth inhibition,[13]; at 11.0 µM,48%
same,growth inhibition,[13]; at 33.0 µM,79% (active)
same,growth inhibition,[13]; at 100.0 µM,96% (active)
same,growth inhibition,[14]; at 1.2 µM,0%
same,growth inhibition,[14]; at 3.7 µM,-49%
same,growth inhibition,[14]; at 11.0 µM,2%
same,growth inhibition,[14]; at 33.0 µM,13%
same,growth inhibition,[14]; at 100.0 µM,36%
same,growth inhibition,[15]; at 1.2 µM,1%
same,growth inhibition,[15]; at 3.7 µM,1%
same,growth inhibition,[15]; [16],-103%
same,growth inhibition,[15]; at 11.0 µM,23%
same,growth inhibition,[15]; at 33.0 µM,70% (active)
same,growth inhibition,[15]; [17],84% (active)
same,growth inhibition,[15]; at 50.0 µM,53.7%
same,growth inhibition,[15]; at 100.0 µM,97% (active)
same,growth inhibition,[1]; at 1.2 µM,4%
same,growth inhibition,[1]; at 3.7 µM,3%
same,growth inhibition,[1]; [16],-46%
same,growth inhibition,[1]; at 11.0 µM,6%
same,growth inhibition,[1]; at 33.0 µM,11%
same,growth inhibition,[1]; [17],4%
same,growth inhibition,[1]; at 50.0 µM,19.8%
same,growth inhibition,[1]; at 100.0 µM,49%
same,growth inhibition,[3]; [16],-41%
same,growth inhibition,[3]; [17],72% (active)
same,growth inhibition,[3]; at 50.0 µM,43%
same,growth inhibition,[4]; at 1.2 µM,-1%
same,growth inhibition,[4]; at 3.7 µM,0%
same,growth inhibition,[4]; at 11.0 µM,0%
same,growth inhibition,[4]; at 33.0 µM,2%
same,growth inhibition,[4]; at 100.0 µM,39%
same,growth inhibition,[5]; [16],-60%
same,growth inhibition,[5]; [17],48%
same,growth inhibition,[5]; at 50.0 µM,-6.55%
same,growth inhibition,[6]; at 1.2 µM,-3%
same,growth inhibition,[6]; at 3.7 µM,-2%
same,growth inhibition,[6]; [16],-64%
same,growth inhibition,[6]; at 11.0 µM,2%
same,growth inhibition,[6]; at 33.0 µM,16%
same,growth inhibition,[6]; [17],16%
same,growth inhibition,[6]; at 50.0 µM,-8.05%
same,growth inhibition,[6]; at 100.0 µM,66%
same,growth inhibition,[7]; at 1.2 µM,0%
same,growth inhibition,[7]; at 3.7 µM,1%
same,growth inhibition,[7]; at 11.0 µM,2%
same,growth inhibition,[7]; at 33.0 µM,0%
same,growth inhibition,[7]; at 100.0 µM,34%
same,growth inhibition,[8]; at 1.2 µM,7%
same,growth inhibition,[8]; at 3.7 µM,-3%
same,growth inhibition,[8]; at 11.0 µM,2%
same,growth inhibition,[8]; at 33.0 µM,9%
same,growth inhibition,[8]; at 100.0 µM,64%
same,growth inhibition,[9]; at 1.2 µM,0%
same,growth inhibition,[9]; at 3.7 µM,10%
same,growth inhibition,[9]; at 11.0 µM,36%
same,growth inhibition,[9]; at 33.0 µM,67%
same,growth inhibition,[9]; at 100.0 µM,96% (active)
same,growth inhibition,[10]; [16],-99%
same,growth inhibition,[10]; [17],65%
same,growth inhibition,[10]; at 50.0 µM,46.2%
same,growth inhibition,[11]; at 1.2 µM,36%
same,growth inhibition,[11]; at 3.7 µM,72% (active)
same,growth inhibition,[11]; at 11.0 µM,91% (active)
same,growth inhibition,[11]; at 33.0 µM,96% (active)
same,growth inhibition,[11]; at 100.0 µM,98% (active)
